Activity change, negative = inhibition data for 89 compounds are collected here from PubChem BioAssay AID1259415 (National Center for Advancing Translational Sciences (NCATS), 2018).

The structures appear in SMILES notation. Values joined by “and” are separate entries in the source; they are usually repeats but may differ in a detail not shown here. Equal entries are not always repeated. In all, about 410,000 compounds went through this assay and about 18,000 (4.4%) were called active. Not shown: some 7% with an inconclusive outcome. No stated cut-off is given here; in the data, active means activity change below about -60%; inconclusive means no clear call, values can overlap the other calls; inactive means above about -39%. For the sample, actives were picked, then their nearest neighbours and some compounds at random. Some structures have more than one record in an assay (separate samples or runs), and their calls can disagree.
On the % scale 0 is the no-effect control and ±100 the full control effect.

The nature of this experiment: qHTS Assay for inhibitors of the human cytomegalovirus (HCMV). The conditions noted are these: HFF cells, HCMV-luciferase reporter, 72 h; at 57.5 µM; stronger effect = lower value. The method, boiled down: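 Luciferase read-out from HCMV-luciferase-infected HFFs (MOI 1 PFU/cell) 72 h post infection at 37C; compounds added after 16 h cell attachment; activity normalized between buffer-only basal and Salinomycin (10uM) inhibitor controls.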
Background: qHTS replaces the single test concentration by a dilution series.
For the compound `Cc1nnc2n1N=C(c1ccc3c(c1)NC(=O)CO3)CS2`, the activity change, negative = inhibition was 58.6% (inactive).
As for `Cc1ccc(CNC(=O)CSc2c(C)cnc3c2c(=O)n(C)c(=O)n3C)cc1`, the activity change, negative = inhibition was -25% (inactive).
Consider `CC(C)NC(=O)C(=O)NCCCOC(C)C`, for which the activity change, negative = inhibition is -7.97% (inactive).
The value for `Cc1cc(C)c2cc(C#N)c(N3CCNCC3)nc2c1` was -15.9% (inactive); that for `CCOc1ccccc1Nc1nnc(SCC(=O)Nc2cc(C)on2)s1` was 45.8% (inactive).
As to `O=C1CSC2(C(=O)N(Cc3ccccc3)c3ccccc32)N1c1cccc(F)c1` (centres undefined), the activity change, negative = inhibition is -27.5% (inactive).
Regarding `Cc1c(NC(=O)CN2C(=O)C(=O)N(Cc3ccccc3)C2=O)c(=O)n(-c2ccccc2)n1C`, the activity change, negative = inhibition is -22.2% (inactive).
On to `CC(C)N1C(=O)N(c2ccccc2)C(C)(O)CC1(C)C` (centres undefined), for which the activity change, negative = inhibition was -26.6% (inactive).
Turning to `Cc1ccc(Cl)cc1-n1ncc2c(N3CCC(C(N)=O)CC3)ncnc21`, the activity change, negative = inhibition was -7.89% (inactive).
For `CCn1cc(CN2CCC(C(=O)Nc3cccc(-c4cccc(Cl)c4)c3)CC2)cn1`, the activity change, negative = inhibition was -97.6% (active).
`O=C(CC1C(=O)NCCN1Cc1ccc(-c2ccccc2)cc1)NCc1ccncc1` (centres undefined): the activity change, negative = inhibition is 11.9% (inactive).
Regarding `CCOc1ccc(C2C3=C(CCCC3=O)N(CC(=O)O)C3=C2C(=O)CCC3)cc1`, the activity change, negative = inhibition is -23.6% (inactive).
For the compound `CCN(CCCNC(=O)c1ccc(Sc2ccc(C)cc2)c(NC(C)=O)c1)c1cccc(C)c1`, the activity change, negative = inhibition is -13.8% (inactive).
The value for `CCOc1ccc(CC(=O)NCCc2csc3nc(-c4ccccc4F)nn23)cc1` was -0.0376% (inactive); that for `COc1ccc(-c2noc(CSc3nc(C)cc(=O)[nH]3)n2)cc1OC` was 14.1% (inactive); that for `COc1cc(OC)c(N(C)C(=O)c2cc3c(=O)oc4ccccc4c3s2)cc1Cl` was -8.12% (inactive).
For the compound `COc1ccc(Cn2ccnc2SCC(=O)Nc2ccc3c(c2)OCO3)cc1`, the activity change, negative = inhibition was -2.47% (inactive).
The value for `O=C(CCC(=O)N/N=C/c1ccc(Br)o1)N/N=C/c1ccc(Br)o1` was -61.8% (active); that for `C=CCn1cc(-c2cccc(C(F)(F)F)c2)cc(C#N)c1=O` was -25.4% (inactive); that for `Cc1ccc2c(=O)c(C(=O)c3cccc(Cl)c3)cn(CC(=O)NCc3ccccc3)c2n1` was -12.2% (inactive).
The value for `CC(=O)Nc1ccc(CC#N)cc1` was 26.2% (inactive); that for `CCCCN1CC(c2nc3ccccc3n2CCCCOc2ccc(C)cc2C)CC1=O` (centres undefined) was -105% (active).
For the compound `Cc1ccc(NC(=O)CN2C(=O)C(c3ccc(F)cc3)=NC23CCCCCC3)c(C)c1`, the activity change, negative = inhibition is 0.733% (inactive).
The value for `Cc1[nH]nc(-c2ccc(OCc3cnn(-c4ccccc4)c3)cc2O)c1Oc1ccc(Cl)cc1` was -95.2% (active); that for `CCOC(=O)C1CCCN(C(=O)c2ccc(C)c(F)c2)CC1` (centres undefined) was -2.4% (inactive); that for `COc1ccc(NC(=O)c2sc3nc(-c4cc5cccc(OC)c5oc4=O)[nH]c(=O)c3c2C)cc1` was -14.2% (inactive).
For the compound `Cc1cccc(NC(=O)NC2(C)CCS(=O)(=O)C2)c1` (centres undefined), the activity change, negative = inhibition is 14.3% (inactive).
For `Cc1ccc(N2CCN(C(=O)CCc3c(C)nc4c(c3C)c(=O)n(C)c(=O)n4C)CC2)c(C)c1`, the activity change, negative = inhibition was -5.59% (inactive).
For the compound `Cc1ccc(C(=O)N2c3ncnn3C3(CCCCC3)[C@@H]3CCCC[C@@H]32)cc1`, the activity change, negative = inhibition was -15.5% (inactive).
The value for `COc1ccc(-c2cc(C(F)(F)F)nc(SCC(=O)N(C)Cc3ccccc3)n2)cc1OC` was -16.1% (inactive).
For the compound `COc1cccc(-n2c(SCC(=O)c3c[nH]c4ccccc34)nc3ccccc3c2=O)c1`, the activity change, negative = inhibition was -93.8% (active).
Regarding `COCCNC(=O)c1ccc2c(c1)N=C(C)c1cc(C)ccc1S2`, the activity change, negative = inhibition is -83.7% (active).
Regarding `CCOC(=O)c1cc2cc(-c3c(C(=O)OCC)oc4cc(O)cc(O)c4c3=O)ccc2o1`, the activity change, negative = inhibition is -2.73% (inactive).
Regarding `CCOc1ccc(N(C)S(=O)(=O)c2cc(-c3cnc(C)o3)ccc2OC)cc1`, the activity change, negative = inhibition was -20.5% (inactive).
Take `Cc1ccc2c(c1)N(C(=O)CCC(=O)NCc1ccccc1F)CC(C)O2` (centres undefined): the activity change, negative = inhibition is 8.23% (inactive).
The value for `CCOC(=O)c1c(S(=O)(=O)N2CCCC(C(=O)NCc3ccc(F)cc3)C2)c(C)n(CC)c1C` (centres undefined) was -1.02% (inactive).
The value for `CC(C)(C)c1ccc(C(CC(=O)O)NS(=O)(=O)Cc2ccccc2)cc1` (centres undefined) was 30.5% (inactive); that for `CC(C)c1ccc(NC(=O)C2CCN(c3nc(-c4ccc(C(C)C)cc4)no3)CC2)cc1` was -71.9% (active).
The value for `CN(CC(=O)NCCN1CCOCC1)S(=O)(=O)c1ccc(F)cc1` was -13.5% (inactive); that for `COc1cccc(CNn2cn[nH]c2=S)c1OCc1ccccc1` was -23.6% (inactive); that for `O=C(CN1C(=O)COc2ccc(S(=O)(=O)N3CCOCC3)cc21)N1CCN(c2cccc(Cl)c2)CC1` was -4.92% (inactive).
On to `CCc1ccc(-n2nnc(-c3nc(-c4ccccc4)no3)c2C)cc1`, for which the activity change, negative = inhibition was 168% (inactive).
Take `Cc1ccc2cccc(NC(=O)c3ccc(OC(C)C)cc3)c2n1`: the activity change, negative = inhibition is 9.69% (inactive).
Turning to `O=C(Nc1ccc(OCC(=O)N2CCOCC2)cc1)c1cc(F)c(F)cc1Cl`, the activity change, negative = inhibition is 4.25% (inactive).
On to `COC(=O)[C@@]1(Sc2ccc(OC)cc2)CC(=O)N(c2ccc(OC)cc2C)[C@@H]1c1ccc(OC(C)C)c(OC)c1`, for which the activity change, negative = inhibition was 10.7% (inactive).
In the case of `COC(=O)c1ccc(OC)c(Cn2c(=O)n(Cc3ccccc3)c(=O)c3c2c2cc(OC)ccc2n3C)c1`, the activity change, negative = inhibition was 7.51% (inactive).
Consider `COc1ccc(N2CCN(S(=O)(=O)c3ccc(-c4coc(C)n4)cc3)CC2)cc1`, for which the activity change, negative = inhibition is -11.2% (inactive).
Turning to `CCOC(=O)C1=C(C)NC(C)=C(C(=O)OCC)C1c1ccccn1`, the activity change, negative = inhibition is 1.28% (inactive) and -98.9% (active).
The value for `Cc1ccc(N2CC(NC(=O)Cc3cccs3)CC2=O)cc1` (centres undefined) was 76% (inactive); that for `COc1ccc(/C=C(\C#N)C(=O)OCC(=O)N(C)C2CCS(=O)(=O)C2)cc1` (centres undefined) was -87.3% (active); that for `CC(C)CC(NC(=O)C1CCCN1C(=O)[C@@H](C)NC(=O)OCc1ccccc1)C(=O)NCC(N)=O` (some centres undefined) was -24.5% (inactive).
Regarding `O=C(NCCS(=O)(=O)NCc1ccc(F)cc1)c1ccccc1`, the activity change, negative = inhibition was -9.67% (inactive).
With `O=C1NC(c2cc3c(cc2Cl)OCO3)Oc2ccccc21` (centres undefined), the activity change, negative = inhibition is 17.7% (inactive).
As for `CCC(C)c1ccc2oc(-c3ccc(NC(=O)c4cc5ccccc5o4)cc3)nc2c1` (centres undefined), the activity change, negative = inhibition is -17.9% (inactive).
On to `COc1cc(C(=O)NCCc2csc3nc(-c4ccccc4C)nn23)cc(OC)c1OC`, for which the activity change, negative = inhibition is 7.41% (inactive).
For the compound `CC(C)c1ccc(NC(=O)c2ccc(Cn3nc(N4CCN(c5ccccc5)CC4)ccc3=O)o2)cc1`, the activity change, negative = inhibition was -19.5% (inactive).
With `O=C(CCn1ccc2cc(S(=O)(=O)N3CCCC3)ccc21)NCc1cccc(Cl)c1`, the activity change, negative = inhibition was -10.7% (inactive).
The value for `Cc1cccc(N2CCN(S(=O)(=O)c3ccc4[nH]c5c(c4c3)CCCCC5)CC2)c1C` was 16.6% (inactive).
`O=C(NN1C(=O)C2CCCCC2C1=O)c1ccco1` (centres undefined): the activity change, negative = inhibition was 3.07% (inactive).
For `CCOc1ccc(N2CC(c3nc4ccccc4n3CCOc3ccc(OC)cc3)CC2=O)cc1` (centres undefined), the activity change, negative = inhibition was 23.3% (inactive).
Consider `CCc1cccc(NC(=O)CN(c2ccc(C)c(C)c2)S(=O)(=O)c2ccsc2C(=O)OC)c1`, for which the activity change, negative = inhibition was 7.64% (inactive).
For `CCOc1cccc(SCc2noc(C(=O)NC(C)C)c2C(=O)O)c1`, the activity change, negative = inhibition is -61.6% (active).
In the case of `Cc1sc2ncnc(N3CCC(C(=O)Nc4ccc(F)cc4Cl)CC3)c2c1C`, the activity change, negative = inhibition was -21.6% (inactive).
Consider `CC(=O)NCC(=O)N1CCCC(C(=O)c2ccc3c4c(cccc24)CC3)C1` (centres undefined), for which the activity change, negative = inhibition is 2.3% (inactive).
In the case of `CC1CCCCN1CCCNC(=O)Cn1ncc2c([nH]c3ccccc32)c1=O` (centres undefined), the activity change, negative = inhibition was 25.9% (inactive) and 24.1% (inactive).
For `CCCc1cc(=O)[nH]c(SCC(=O)c2c(N)n(CC(C)C)c(=O)n(C)c2=O)n1`, the activity change, negative = inhibition is -60.6% (active).
Turning to `CC(=O)c1cccc(NC(=O)CSc2nc3c(c(=O)[nH]2)CCC3)c1`, the activity change, negative = inhibition is -2.89% (inactive).
In the case of `CC1(C)N=C(SCc2ccccc2Cl)c2ccccc2N1`, the activity change, negative = inhibition was 5.15% (inactive).
The value for `CCOc1ccc(NC(=O)c2c(NC(=O)Cc3ccccc3)sc3c2CCCCC3)cc1` was -74.7% (active); that for `Clc1ccc(C[n+]2cc(-c3ccc(Cl)cc3)n3c2CCC3)cc1` was -74.1% (active).
For the compound `CCOc1ccc(N(Cc2ccccc2)C(=O)c2nc(S(C)(=O)=O)ncc2Cl)cc1`, the activity change, negative = inhibition was -101% (active).
Regarding `Cn1c(N)c(C(=O)COC(=O)c2cnc(Cl)c(Cl)c2)c(=O)n(C)c1=O`, the activity change, negative = inhibition was -99.9% (active).
In the case of `COc1ccc(OC)c2sc(N3CCN(C(=O)C4COc5ccccc5O4)CC3)nc12` (centres undefined), the activity change, negative = inhibition was -1.41% (inactive).
Turning to `COc1ccc(OCCCn2c(C3CC(=O)N(c4ccc(F)cc4)C3)nc3ccccc32)cc1` (centres undefined), the activity change, negative = inhibition is -13% (inactive).
With `CCOc1ccc(/C=C(\C#N)c2nc3ccccc3c(=O)[nH]2)cc1OC`, the activity change, negative = inhibition was 18% (inactive).
As for `CCOC(=O)c1c(SCC(=O)Nc2cccc(C)c2C)nc(=O)[nH]c1C`, the activity change, negative = inhibition was -0.768% (inactive).
On to `COc1ccc(-c2cc(NC=O)c3ncc(-c4cccc(C(=O)N(C)C)c4)n3c2)c(OC)c1`, for which the activity change, negative = inhibition was 40.1% (inactive).
With `Cc1ccc(C)c(N2CCN(C(=O)Cn3ncc4c(=O)oc5ccc(C)cc5c43)CC2)c1`, the activity change, negative = inhibition was 4.14% (inactive).
Regarding `Cn1nc(-c2ccccc2)c(-c2ccccc2)c(C(=O)Nc2ccc(S(N)(=O)=O)cc2)c1=O`, the activity change, negative = inhibition is 6.63% (inactive).
As for `CCN(CC)S(=O)(=O)c1ccc2c(c1)N(CC(=O)NCc1ccccc1)C(=O)CS2`, the activity change, negative = inhibition was -9.16% (inactive).
In the case of `O=c1cc2nc(-c3ccccc3)nc(SCCOc3ccc(Cl)cc3)n2[nH]1`, the activity change, negative = inhibition is 5.21% (inactive).
Take `COc1cc2nc(SCC(=O)Nc3ccccc3F)n3nc(-c4ccccc4)nc3c2cc1OC`: the activity change, negative = inhibition was -6.09% (inactive).
With `COc1ccc(-c2nc3scc(CCNS(=O)(=O)c4cc(F)ccc4OC)n3n2)cc1OC`, the activity change, negative = inhibition is 34.6% (inactive).
The value for `COc1cccc(CNC(=O)Cc2csc3nc(-c4ccccc4)cn23)c1` was -6.98% (inactive).
The value for `CCC(=O)N1CCc2cc(Br)cc(S(=O)(=O)CCC(=O)NCc3ccccc3OC)c21` was -3.98% (inactive); that for `CCN1CCc2nc3sc(C(=O)Nc4ccccc4OC(F)(F)F)c(N)c3cc2C1` was -25.3% (inactive).
The value for `CC(C)S(=O)(=O)c1csc(NC(=O)Nc2ccc(Cl)cc2)c1Cl` was -93.2% (active); that for `COc1ccc(OC)c(CNC(=O)Cn2nc(C)c3c(C)n(-c4ccccc4)nc3c2=O)c1` was -18.6% (inactive).
Regarding `CC(C)C(C)(C#N)NC(=O)CSc1nncn1-c1ccccc1` (centres undefined), the activity change, negative = inhibition is -23% (inactive).
